“And” between values parts separate entries of the source, which are not always exact repeats. Equal entries are not always repeated. Inconclusive results are not listed. A structure can be active in one record and inactive in another. The source made the active and inactive calls. Rule for the calls: active = hit-call score of the fitted dose curve at least 0.9, where 1 is the maximum; inconclusive = response in the unintended direction; inactive = score below 0.9.
Target: Oxysterols receptor LXR-alpha (Homo sapiens) (UniProt Q13133)
Sequence (Q13133 whole entry, looked up): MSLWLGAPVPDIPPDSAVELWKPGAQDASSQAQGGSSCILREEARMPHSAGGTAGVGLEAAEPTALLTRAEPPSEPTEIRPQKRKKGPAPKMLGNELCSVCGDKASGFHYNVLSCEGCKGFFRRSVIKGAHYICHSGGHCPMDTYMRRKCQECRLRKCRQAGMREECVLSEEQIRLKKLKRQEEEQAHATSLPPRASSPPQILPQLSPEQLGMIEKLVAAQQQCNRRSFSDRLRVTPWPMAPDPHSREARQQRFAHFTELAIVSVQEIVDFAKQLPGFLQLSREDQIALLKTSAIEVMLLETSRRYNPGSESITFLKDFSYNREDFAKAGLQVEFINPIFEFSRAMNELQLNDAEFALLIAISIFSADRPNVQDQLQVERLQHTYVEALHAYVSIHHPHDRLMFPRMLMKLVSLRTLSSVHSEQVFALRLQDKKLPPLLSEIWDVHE
Test: ATG_LXRa_TRANS: Attagene TRANS-FACTORIAL HepG2 Assay for human Liver X Receptor alpha (LXRa) (AID 2282980)
Details: HepG2 Attagene TRANS reporter, LXRa transactivation
Protocol: ATG_TRANS is a cell-based, multiplexed-readout assay that uses HepG2, a human liver cell line, with measurements taken at 24 hours after chemical dosing in a 24-well plate.ATG_LXRa_TRANS is one of 30 assay component(s) measured or calculated from the ATG_TRANS assay. It is designed to make measurements of mRNA induction, a form of inducible reporter, as detected with fluorescence intensity signals by Reverse transcription polymerase chain reaction (RT-PCR) and Capillary electrophoresis technology.Data from the assay component ATG_LXRa_TRANS was analyzed into 1 assay endpoint. This assay endpoint, ATG_LXRa_TRANS, was analyzed in the positive analysis fitting direction relative to DMSO as the negative control and baseline of activity. Using a type of inducible reporter, measures of mRNA for gain-of-signal activity can be used to understand the reporter gene at the transcription factor-level as they relate to the gene NR1H3. Furthermore, this assay endpoint can be referred to as a primary readout, because this assay has produced multiple assay endpoints where this one serves a reporter gene function. To generalize the intended target to other relatable targets, this assay endpoint is annotated to the nuclear receptor intended target family, where the subfamily is non-steroidal.
Human liver HepG2 cells are transiently transfected with multiple reporter transcription units (MRTUs) in 6-well plates using FuGene 6 reagent (Roche; 3 ml FuGene/1 mg DNA). The MRTU constructs are regulated by a cis-regulating element (promoter). […] A major difference between the CIS and TRANS system is that in CIS activities of endogenous TFs are measured, whereas the TRANS assay evaluates changes in activities of exogenous, chimeric NR-Gal4 proteins. […] At the end of 24 hour incubation, total RNA was isolated using TriZol reagent (Invitrogen). The isolated RNA is then reverse-transcribed using oligo(dT) primer and Mo-MLV reverse transcriptase (Invitrogen) with DNAse I (Ambion) treatment for 30 min. The one-tenth of the produced cDNA was amplified by PCR using Taq DNA polymerase (Invitrogen) and two reporter sequence-specific primers. The PCR products were fluorescently labeled by primer extension with 6-arboxyfluorescein (6-FAM) 5'-labeled reporter sequence-specific primer (2 min at 95 C, 20 s at 68 C and 10 min at 72 C) and these products were digested with 5U of HpaI (New England Biolabs) for 2h at 37 C. The fragments were purified using Qiaquick PCR columns (Qiagen), analyzed on an ABI 3130xL genetic analyzer (Applied Biosystems) with peak positions identified by using a set of X-rhodamine (ROX)-labeled MapMarker1000 molecular weight standards (BioVentures). The raw capillary electrophoresis data was processed using Attagraph software (Attagene).

Row | Structure (SMILES) | outcome | AC50
1 | Cc1ccccc1O | inactive | –
2 | Oc1c(Cl)c(Cl)c(Cl)c(Cl)c1Cl | inactive | –
3 | O=C(O)C(F)(F)C(F)(F)C(F)(F)C(F)(F)C(F)(F)C(F)(F)C(F)(F)C(F)(F)F | inactive | –
4 | CC(C)(c1ccccc1)c1ccc(O)cc1 | inactive | –
5 | O=C(N[C@H]1CN2CCC1CC2)c1cc2ccoc2cn1 | inactive | –
6 | CCOP(=S)(OCC)SCSC(C)(C)C | – | 12 µM (active) and 12.9 µM (active)
7 | CN(C)c1nc(=O)n(C2CCCCC2)c(=O)n1C | inactive | –
8 | O=C(O)C(F)(F)C(F)(F)C(F)(F)C(F)(F)C(F)(F)C(F)(F)C(F)(F)C(F)(F)C(F)(F)F | inactive | –
9 | ClC(Cl)=C(c1ccc(Cl)cc1)c1ccc(Cl)cc1 | inactive | –
10 | Nn1cnnc1 | inactive | –
11 | COS(=O)(=O)OC | inactive | –
12 | CCOC(=O)C(O)(c1ccc(Cl)cc1)c1ccc(Cl)cc1 | inactive | –
13 | CCC(=O)O[C@H]1CC[C@H]2[C@@H]3CCC4=CC(=O)CC[C@]4(C)[C@H]3CC[C@]12C | inactive | 25.3 µM (active)
14 | Oc1ccc(Cl)cc1Cl | inactive | –
15 | O=S(=O)(O)C(F)(F)C(F)(F)C(F)(F)C(F)(F)C(F)(F)C(F)(F)F | inactive | –
16 | C[C@]12CCC(=O)C=C1CC[C@@H]1[C@@H]2CC[C@@]2(C)[C@H]1CC[C@]2(C)O | inactive | –
17 | CCNc1nc(NC(C)C)nc(SC)n1 | inactive | –

Row | Structure (SMILES) | outcome | AC50
18 | CC(C)C(=O)OCC(C)(C)C(OC(=O)C(C)C)C(C)C (stereo not given) | inactive | –
19 | CCCCCCCCCc1ccc(O)cc1 | inactive | –
20 | O=C(O)C(F)(F)C(F)(F)C(F)(F)C(F)(F)C(F)(F)F | inactive | –
21 | CC(C)(O)C(=O)Nc1ccc([N+](=O)[O-])c(C(F)(F)F)c1 | inactive | –
22 | Cc1cc(-c2ccc(N)c(C)c2)ccc1N | inactive | –
23 | C[C@]12CCC(=O)C=C1CC[C@@H]1[C@@H]2CC[C@]2(C)C(=O)CC[C@@H]12 | inactive | –
24 | Cc1cc(O)ccc1Cl | – | 24.3 µM (active)
25 | Cc1ccccc1CO[C@@H]1C[C@@]2(C(C)C)CC[C@]1(C)O2 | – | 32 µM (active)
26 | NS(=O)(=O)C(F)(F)C(F)(F)C(F)(F)C(F)(F)C(F)(F)C(F)(F)C(F)(F)C(F)(F)F | inactive | –
27 | C=CC(N)=O | inactive | –
28 | CCC(C)(c1ccc(O)cc1)c1ccc(O)cc1 | inactive | –
29 | Clc1ccc(Cl)cc1 | inactive | –
30 | O=S(=O)(O)C(F)(F)C(F)(F)C(F)(F)C(F)(F)F | inactive | –
31 | CCC(C)c1cc([N+](=O)[O-])cc([N+](=O)[O-])c1O (stereo not given) | inactive | –
32 | Clc1ccc(C(c2ccccc2Cl)C(Cl)(Cl)Cl)cc1 (stereo not given) | inactive | –
33 | O=C(NC(=O)c1c(F)cccc1F)Nc1cc(Cl)c(OC(F)(F)C(F)F)c(Cl)c1 | inactive | –
34 | N#Cc1ccc(N(CC(N)=O)CC(F)(F)F)cc1C(F)(F)F | inactive | –
